Source: PubChem (University of Pittsburgh Molecular Library Screening Center)
HIV RNase H inh-1: HIV-1 RT RNase H inhibitors, primary screen, biochemical, fluorescence; inhibition, % at 10 µM; Gag-Pol polyprotein (Human immunodeficiency virus type 1 group M subtype B (isolate …; RT-RNase H RNA/DNA duplex cleavage; AID 565, 2006; 65,000 compounds, 1.9% hits; in the data active = inhibition above about 50%
HIV RNase H inh-2: HIV-1 RT RNase H inhibitors, retest, confirmation, biochemical; shares compounds with HIV RNase H inh-1; Recombinant RT RNase H, fluorescent RNA/DNA duplex cleavage; inhibition, % at 10 µM; 1,000 compounds, 39% hits; AID 651, 2007; in the data active = inhibition above about 48%; inconclusive = no clear call, values can overlap the other calls
Numbers without * were called inactive. Many of the other results were omitted from the sample, so hits are more common in it than they were.

Results for COc1ccccc1N1CCN(C(=O)c2cc(-c3ccc(C)cc3)on2)CC1 ?
HIV RNase H inh-1: -17

Results for CCOc1c(Br)cc(C2NS(=O)(=O)N=C3CCCCCN32)cc1OC (centres undefined) ?
HIV RNase H inh-1: -6

Results for O=C(c1ccc2c(c1)ncn2C1CCCCCC1)N1CCC2(CC1)OCCO2 ?
HIV RNase H inh-1: -6

Results for COC(=O)/C=c1/sc2nc3ccccc3n2c1=O ?
HIV RNase H inh-1: -3

Results for Cc1ccc(C)c2[nH]c(=O)c(CCNC(=O)c3ccc(S(=O)(=O)N(C)C)cc3)cc12 ?
HIV RNase H inh-1: -15

Results for COc1cccc2cc(C(=O)n3ccc(C)n3)c(=O)oc12 ?
HIV RNase H inh-1: -3

How did Cc1onc(-c2ccccc2Cl)c1C(=O)OCC(=O)N1CCCc2ccccc21 do in these assays?
HIV RNase H inh-1: -49

Results for CCC1SC2=NC(C)=C(C(=O)OCCOC)C(c3ccc(C(=O)OC)cc3)N2C1=O (centres undefined) ?
HIV RNase H inh-1: 5

What do the screens show for `O=C(CSc1nc2sc3c(c2c(=O)n1-c1ccccc1)CCCC3)NCc1ccco1`?
HIV RNase H inh-1: 62*; HIV RNase H inh-2: 53*

What do the screens show for `O=C(COc1ccc(Cl)cc1)Nc1ccccc1C(=O)NCc1ccco1`?
HIV RNase H inh-1: 10

What do the screens show for `COC(=O)CSC1=C(C#N)C(c2ccc(C(C)C)cc2)CC(=O)N1` (centres undefined)?
HIV RNase H inh-1: -9

Results for O=C(COc1cc(Cl)c(Cl)cc1Cl)Nn1cnnc1 ?
HIV RNase H inh-1: -6

How did COc1cc(C2C(C#N)=C(N)Oc3cc(C)n(CCc4ccccc4)c(=O)c32)cc2c1OCO2 (centres undefined) do in these assays?
HIV RNase H inh-1: 77*; HIV RNase H inh-2: 28

What do the screens show for `CC(C)CSc1nc2c(c(=O)[nH]c(=O)n2C)n1CCc1ccccc1`?
HIV RNase H inh-1: 3

How did CCCCC(NC(C)=O)c1nc2ccccc2n1CCCC (centres undefined) do in these assays?
HIV RNase H inh-1: -3

What do the screens show for `O=C(C1CCCN1S(=O)(=O)c1ccc(Cl)c(Cl)c1)N1CCCCC1` (centres undefined)?
HIV RNase H inh-1: -16

Results for CCN(CC)S(=O)(=O)c1ccc2oc(SCC3CN=C(c4ccc(OC)cc4)S3)nc2c1 (centres undefined) ?
HIV RNase H inh-1: 59*; HIV RNase H inh-2: 6

How did CC(=O)Nc1nonc1NC(=O)CSc1ncn[nH]1 do in these assays?
HIV RNase H inh-1: -14

Results for CCOC(=O)Cc1csc(NC(=O)c2ccco2)n1 ?
HIV RNase H inh-1: -6

How did Cc1cccc(N2CCN(C(=O)c3cc4c(=O)n(C)c5ccccc5c4n3C)CC2C)c1 (centres undefined) do in these assays?
HIV RNase H inh-1: -5

How did COc1ccc(OC)c(S(=O)(=O)Nc2ccc(C(N)=O)cc2)c1 do in these assays?
HIV RNase H inh-1: -8

Results for O=C(NC1CCS(=O)(=O)C1)c1c(NC(=O)C2COc3ccccc3O2)sc2c1CCCC2 (centres undefined) ?
HIV RNase H inh-1: 54*; HIV RNase H inh-2: 70*

Results for CCCC(=O)C1=C(O)C(C(=O)OC)C(C)(C)CC1=Nc1ccncc1 (centres undefined) ?
HIV RNase H inh-1: 0

What do the screens show for `CCn1c(C)nc2cc(S(=O)(=O)N3CCCCC3)ccc21`?
HIV RNase H inh-1: -23

Results for N[C@@H](C(=O)N[C@@H]1C(=O)N2C(C(=O)O)=C(Cl)CS[C@H]12)c1ccccc1 ?
HIV RNase H inh-1: 59*; HIV RNase H inh-2: 33

What do the screens show for `Cc1noc(C)c1CSc1nnc(-c2ccncc2)n1-c1ccc(Cl)c(Cl)c1`?
HIV RNase H inh-1: -1

How did CCN(CC)S(=O)(=O)c1ccc(NC(=O)COc2c(OC)cccc2OC)cc1 do in these assays?
HIV RNase H inh-1: -1

What do the screens show for `Cc1[nH]nc2c1C(CCc1ccccc1)C(C#N)=C(N)O2` (centres undefined)?
HIV RNase H inh-1: -30

What do the screens show for `CCOC(=O)C1=C(C)N=c2s/c(=C/c3ccco3)c(=O)n2C1c1cccc(OC)c1` (centres undefined)?
HIV RNase H inh-1: 3

What do the screens show for `CCN(CC)c1ccc(NC(=O)C(C)C)cc1`?
HIV RNase H inh-1: 17

Results for CC(=O)Nc1ccc(S(=O)(=O)N2CCN(c3nc(NC4CCCC4)c4ccccc4n3)CC2)cc1 ?
HIV RNase H inh-1: 3

What do the screens show for `O=C(Nc1ccc(N2CCOCC2)cc1)c1ccc2nc(-c3ccco3)c(-c3ccco3)nc2c1`?
HIV RNase H inh-1: 91*; HIV RNase H inh-2: 63*

What do the screens show for `CCCCOc1ccccc1NC(=O)CSc1nnnn1C(C)(C)C`?
HIV RNase H inh-1: -25

What do the screens show for `COc1ccc(C2C(C(C)=O)=C(C)N=c3s/c(=C\c4ccco4)c(=O)n32)c(OC)c1` (centres undefined)?
HIV RNase H inh-1: -1

What do the screens show for `Cc1ccc(N2CCn3c2nc2c3c(=O)n(CCc3ccccc3)c(=O)n2C)cc1`?
HIV RNase H inh-1: 64*; HIV RNase H inh-2: 46

What do the screens show for `CCCCP(=O)(O)CCC(=O)O`?
HIV RNase H inh-1: -5

Results for COc1cc(N2CCCC2)c(OC)cc1/C=c1/sc2nc3ccccc3n2c1=O ?
HIV RNase H inh-1: 10

Results for Fc1ccccc1N1CCN(Cc2nc(-c3ccc(Cl)cc3Cl)no2)CC1 ?
HIV RNase H inh-1: -2

How did Cc1cccc(C)c1NC(=O)C(c1cccs1)N(Cc1ccco1)C(=O)Cn1nnc2ccccc21 (centres undefined) do in these assays?
HIV RNase H inh-1: -38

Results for COc1ccccc1-c1cc(C(=O)Nc2ccccc2SC)no1 ?
HIV RNase H inh-1: -7

Results for Clc1ccc(-c2ccc(-c3nn4c(-c5ccco5)nnc4s3)o2)cc1 ?
HIV RNase H inh-1: 99*; HIV RNase H inh-2: inconclusive

What do the screens show for `COc1ccc(C2=NCC(CSc3nccc(=O)[nH]3)S2)cc1` (centres undefined)?
HIV RNase H inh-1: -7

What do the screens show for `Cc1[nH]c(C(=O)N2CCCCC2)c(C)c1C(=O)NC1CCCCC1`?
HIV RNase H inh-1: -1

How did COC(=O)c1ccccc1NC(=O)Cn1cnc2c(cnn2-c2ccccc2)c1=O do in these assays?
HIV RNase H inh-1: 74*; HIV RNase H inh-2: 30

What do the screens show for `O=C(COC(=O)c1ccccc1S(=O)(=O)N1CCCCC1)NCC(F)(F)F`?
HIV RNase H inh-1: -16

How did Cc1ccc2c(CC(=O)NC3=NCCS3)coc2c1 do in these assays?
HIV RNase H inh-1: -80

How did COc1ccc(C(=O)Nc2cc(Cl)ccc2Cl)c(OC)n1 do in these assays?
HIV RNase H inh-1: -6

Results for Fc1ccc(-c2nnc3sc(C4COc5ccccc5O4)nn23)cc1 (centres undefined) ?
HIV RNase H inh-1: -15

What do the screens show for `Nc1ncnc2nc(SCc3ccccc3)[nH]c12`?
HIV RNase H inh-1: -4

How did CCN1CCCC1CNC(=O)c1cc(NC(C)=O)c(N(C)C)cc1OC (centres undefined) do in these assays?
HIV RNase H inh-1: -2

What do the screens show for `CC(=O)N1CCc2c(sc(NC(=O)CN3C(=O)CCC3=O)c2C(N)=O)C1`?
HIV RNase H inh-1: 44
